Test results published in paper PMC4336329 (PLoS ONE, 2015).
Hit rate of the full screen: of about 310,000 compounds, about 14,000 (4.5%) showed an effect of 50% or more. Effects have a minus sign here. This excerpt belongs to a sample that is enriched for strong results.

molecular target: human ether-à-go-go-related gene (hERG) potassium channel (human, UniProt Q12809); experiment: primary screen, population patch clamp on CHO cells stably expressing hERG; higher = less effect of the substance
Sequence (Q12809 whole entry, looked up): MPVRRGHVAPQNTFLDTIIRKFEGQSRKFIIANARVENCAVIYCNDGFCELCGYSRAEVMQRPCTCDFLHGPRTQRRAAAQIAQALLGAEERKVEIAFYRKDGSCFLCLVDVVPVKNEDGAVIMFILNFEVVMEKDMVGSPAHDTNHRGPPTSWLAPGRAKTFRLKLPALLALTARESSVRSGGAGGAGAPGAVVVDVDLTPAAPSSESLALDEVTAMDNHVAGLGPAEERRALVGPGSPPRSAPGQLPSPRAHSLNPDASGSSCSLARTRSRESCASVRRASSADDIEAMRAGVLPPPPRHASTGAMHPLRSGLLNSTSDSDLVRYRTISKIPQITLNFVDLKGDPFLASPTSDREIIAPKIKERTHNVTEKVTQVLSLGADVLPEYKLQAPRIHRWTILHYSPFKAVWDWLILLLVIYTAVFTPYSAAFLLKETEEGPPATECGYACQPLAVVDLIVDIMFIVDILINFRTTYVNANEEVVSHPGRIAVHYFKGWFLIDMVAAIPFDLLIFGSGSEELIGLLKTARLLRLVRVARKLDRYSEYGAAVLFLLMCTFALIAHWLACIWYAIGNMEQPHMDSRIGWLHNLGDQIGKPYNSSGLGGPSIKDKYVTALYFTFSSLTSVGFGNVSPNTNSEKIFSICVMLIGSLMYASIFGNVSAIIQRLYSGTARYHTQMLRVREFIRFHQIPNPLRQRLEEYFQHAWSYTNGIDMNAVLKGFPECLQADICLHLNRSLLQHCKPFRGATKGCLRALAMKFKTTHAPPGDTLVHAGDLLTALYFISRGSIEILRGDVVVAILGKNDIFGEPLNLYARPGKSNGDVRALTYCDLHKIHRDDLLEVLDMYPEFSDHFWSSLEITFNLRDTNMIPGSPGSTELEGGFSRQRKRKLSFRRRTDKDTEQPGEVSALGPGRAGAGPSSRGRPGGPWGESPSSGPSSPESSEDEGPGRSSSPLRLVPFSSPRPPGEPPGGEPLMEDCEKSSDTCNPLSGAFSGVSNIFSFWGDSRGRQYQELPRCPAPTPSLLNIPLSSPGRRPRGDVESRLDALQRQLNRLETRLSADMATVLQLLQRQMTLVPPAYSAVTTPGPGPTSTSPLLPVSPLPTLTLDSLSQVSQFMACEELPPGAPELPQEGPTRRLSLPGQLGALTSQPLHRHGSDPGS
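Note: peak tail current of the secondary pulse compared with the same well before compound.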

Structure (SMILES) | hERG current change (%, negative = inhibition) at 10uM [%]
CCOc1ccc(C(=O)Nc2c3c(nn2-c2ccc(F)cc2)CS(=O)C3)cc1 (centres unmarked) | -1.14
Cc1cccc(CCNC(=O)CCS(=O)(=O)c2cc3c(cc2Cl)NC(=O)CO3)c1 | 3.71
O=C(CN1CCN(S(=O)(=O)c2ccc(F)cc2)CC1)Nc1ccccc1F | -56.1
Cc1nc2c3ccccc3nc(SCC(=O)c3ccc(Cl)cc3)n2n1 | 2.48
Fc1ccc(C2CC(c3ccccc3)n3ncnc3N2)cc1 (centres unmarked) | -29.3
COc1ccc(Cl)cc1C(=O)Nc1ccccc1N1CCN(C)CC1 | -79.3
CCOc1ccc(CCNC(=O)CN(C)S(=O)(=O)c2cccs2)cc1OCC | 10.2
O=C(COC(=O)c1c[nH]c2ccccc12)Nc1ccc([N+](=O)[O-])cc1 | -0.338
Cc1cc(Cl)c(OCCOCCN2CCNCC2)c(Cl)c1.O=C(O)C(=O)O | -7.47
CCc1ccc(N2CC(C(=O)N3CCN(c4ccccn4)CC3)CC2=O)cc1 (centres unmarked) | -24.3
COC(=O)c1[nH]c2ccc(C)cc2c1NC(=O)CCN1CCN(Cc2ccc3c(c2)OCO3)CC1 | -66.1
O=C(c1ccc(Cl)c(S(=O)(=O)N2CCCC2)c1)N1CCCCC1 | 3.08
Cc1ccc(NC(=O)CSc2nc3ccccc3c(=O)n2CCCN2CCCCC2)cc1C | -71.9
COC(=O)c1[nH]c2cc(C)ccc2c1NC(=O)CN1CCN(C(=O)c2ccco2)CC1 | -54.3
COc1ccc(NC(=O)c2cccnc2Sc2ccccc2)c(OC)c1 | 7.52
Cc1ccc2cc(CNC(C)(C)C)c(=O)[nH]c2c1 | -19
Cc1ccc(CN2CCN(CC(=O)N/N=C/c3c[nH]c4ccccc34)CC2)cc1 | -36.3
O=C(c1cccc(OC2CCN(Cc3cc(F)cc(F)c3)CC2)c1)N1CCCC1 | -34.9
COc1ccccc1N(C)C(=O)c1cc(S(=O)(=O)N2CCCC2)cn1C | -3.55
CCN(CC)CCN(C(=O)c1cc2ccccc2cc1OC)c1nc2ccc(F)cc2s1.Cl | -11.8
Cc1ccc(N2CCN(CCCCN3C(=O)C4CCCN4C3=O)CC2)cc1.Cl (centres unmarked) | -23.9

Structure (SMILES) | hERG current change (%, negative = inhibition) at 10uM [%]
CN(C)/C=N/c1ncn(-c2ncc(C(F)(F)F)cc2Cl)n1 | 17.5
Clc1ccc2nc(N3CCNCC3)nc(-c3ccccc3)c2c1 | -59.1
CC(OC(=O)c1ccc(F)c(S(=O)(=O)N2CCOCC2)c1)C(=O)NCC1CCCCC1 (centres unmarked) | 1.84
O=C(Nc1cccc2c1CCCC2)c1ccc(Cl)c([N+](=O)[O-])c1 | 5.81
Cc1cc(=O)n2[nH]c(C(F)(F)F)c(-c3ccccc3)c2n1 | 3.6
Cc1ccc(CNC(=O)c2ccccc2NC(=O)CN2CC(C)OC(C)C2)cc1 (centres unmarked) | -13.2
O=C(Nc1cc(-c2nn(CC(=O)N3CCCCC3)c(=O)c3ccccc23)ccc1N1CCOCC1)c1ccc(Cl)cc1 | -52.6
Cc1c(C(=O)NCCc2ccccc2)oc2ccc(S(=O)(=O)N3CCOCC3)cc12 | -19.1
CN(C)c1ccc(-c2sc(Nc3ccccc3)n[n+]2-c2ccc(F)cc2)cc1.[Cl-] | -73.1
COc1ccc(Cn2c(-c3ccc(Br)cc3)c[n+]3ccccc23)cc1.[Br-] | -8.08
COc1ccc(OC)c(S(=O)(=O)N2CCC(C(=O)N3CCCC3)CC2)c1 | 7.71
O=C(O)CCSc1nnc(-c2cccnc2)n1-c1ccccc1 | 11.2
CC1Cc2ccccc2N1C(=O)c1ccc(Br)o1 (centres unmarked) | -13.1
CN(C)c1ccnc2sc3c(=O)n(-c4ccccc4)cnc3c12 | -17.9
CON(C)c1nc(Oc2ccc(=O)[nH]n2)nc(N(C)C)n1 | -9.3
O=c1[nH]c2ccc(Br)cc2c(-c2ccccc2)c1N1CCOCC1 | 7.5
CC(=O)c1ccc(OC(=O)C2CSC3(C)CCC(=O)N23)cc1 (centres unmarked) | 12.4
c1ccc(CCC2CCCCN2Cc2nc(-c3ccc4c(c3)OCO4)no2)nc1 (centres unmarked) | -55.7
COc1ccc(NC(=S)NC2CC3CCCC(C2)N3C2CC2)cc1 (centres unmarked) | -41.3
CC1CCC2C(=O)N(c3ccccc3OC(=O)c3ccccc3F)C(=O)C2C1 (centres unmarked) | -10.3
CC(NC(=O)/C(=C/c1cccc([N+](=O)[O-])c1)NC(=O)c1ccco1)C(=O)O (centres unmarked) | 0.397

Structure (SMILES) | hERG current change (%, negative = inhibition) at 10uM [%]
CCN(CC(=O)Nc1ccc2c(c1)OCCO2)C(=O)CSCC(=O)Nc1ccc(C)cc1 | -31.1
Cc1ccsc1C(=O)C1CCCN(CCO)C1 (centres unmarked) | 5.34
CC(=O)Nc1cc(C(=O)NCCN2CCN(Cc3ccccc3)CC2)ccc1Sc1ccc(C)cc1 | -63.6
CSc1cccc(NC(=O)C2CCN(C(=O)c3ccccc3C)CC2)c1 | -18.7
Cc1ccc(S(=O)(=O)NCC(=O)N(CC2CCCO2)C(C(=O)NC2CCCC2)C(C)C)cc1 (centres unmarked) | -1.47
COc1ccc(S(=O)(=O)N(CC(=O)NC2CC3CCC2C3)c2ccccc2OC)cc1 (centres unmarked) | -25
CS(=O)(=O)N(CC(=O)NCc1ccc(Cl)cc1)C1CCCCC1 | -26.1
COc1ccccc1NC(=O)N1CCN(c2ccc(F)cc2)CC1 | -18.7
CCOC(=O)c1ccc(NC(=O)CSc2nnc(-c3cccs3)n2CC)cc1 | 5.69
CC1=CC(C)(C)Nc2ccc(C)cc21 | -58.1
CN(C)S(=O)(=O)c1ccc(NC(=O)CN2CCOCC2)cc1 | 9.72
CCOc1ccc(NC(=O)c2c(NC(=O)CNCCN3CCOCC3)sc3c2CCC3)cc1 | -69.3
CC(C(=O)N1CCCC1)c1ccc([N+](=O)[O-])cc1 (centres unmarked) | -0.0422
O=C(Nc1ccccc1Oc1cccnc1)C1CCCN(C/C=C/c2ccccc2)C1 (centres unmarked) | -76.9
O=C(/C=C/c1c(Cl)cccc1Cl)N1CCN(c2ncccn2)CC1 | -72.7
Cc1sc2ncnc(Nc3ccccc3)c2c1C | 2.79
O=C(Nc1ccc2cn[nH]c2c1)c1ccc(S(=O)(=O)N2CCOCC2)cc1 | -19.7
O=C(Nc1ccc(S(=O)(=O)N2CCCCC2)cc1)c1ccccc1Cl | -73.1
Cc1nc2cc(C(=O)O)ccc2n1C1CCCCC1 | 7.52
Cc1ccc2c(c1)C1CN(C)CCC1N2C(=O)c1cn(-c2ccccc2)nc1-c1ccccc1 (centres unmarked) | -65.6
Cc1cccc(-n2ncc3c2CCCC3NC(=O)CCN2Cc3ccccc3C2=O)c1C (centres unmarked) | 2.55

Structure (SMILES) | hERG current change (%, negative = inhibition) at 10uM [%]
N=C1/C(=C\c2coc3ccccc3c2=O)C(=O)N=C2SC=CN12 | 15.3
CCCCc1nc(NCc2ccccc2)c(C#N)c2c1COC(C)(C)C2 | 12.9
COc1c([N+](=O)[O-])c(=O)oc2ccccc12 | 15.4
Cc1cc2nc(-c3ccc(SCC(=O)Nc4ccc5c(c4)OCCO5)nc3)[nH]c2cc1C | 2.26
CC(C)n1c(C(F)(F)F)nc2cc(C(=O)N3CCOCC3)ccc21 | 16.3
COC(=O)c1cccc(C(=O)N2CCC(CO)(Cc3ccccc3Cl)CC2)c1 | -23.1
COC(=O)c1sccc1NC(=S)N1CCCCC1C (centres unmarked) | -25.6
COc1ccc(CNC(=O)C2CCCN(Cc3nc(-c4cccc(C)c4)oc3C)C2)cc1 (centres unmarked) | -63.8
CC1CCc2c(sc(NC(=O)COC(=O)c3ccccc3NCc3ccco3)c2C#N)C1 (centres unmarked) | 7.34
COc1ccc(CN2CCCC(C(=O)N3CCCCC3)C2)cc1OC.O=C(O)C(=O)O (centres unmarked) | -25.5
O=C(c1ccco1)N1CCN(C2=NS(=O)(=O)c3ccccc32)CC1 | -3.13
CCOC(=O)c1c(S(=O)(=O)NCCc2ccc(OC)c(OC)c2)c(C)n(C)c1C | 4.97
O=C(CCNC(=O)Cn1ccc2ccccc2c1=O)NCCCN1CCN(c2ccccc2F)CC1 | 10.1
CCN(CC)CCN1C(=O)C(=O)/C(=C(/O)c2ccc(OC(C)C)cc2)C1c1cccs1 (centres unmarked) | 0.529
CCOc1ccc(C(c2c(NC(=O)c3ccccc3)sc(C)c2C)N2CCN(CCO)CC2)cc1 (centres unmarked) | -21.1
COc1cc(S(=O)(=O)N2CCN(C(=O)c3ccco3)CC2)c(OC)cc1C | 6.03
CC(c1ccccc1)C1C(C#N)=C(N)OC2=C1C(=O)CC(C)(C)C2 (centres unmarked) | -56.9
Cl.O=C(CCN1CCc2ccccc2C1)c1ccc2c(c1)OCCO2 | -32.2
COc1ccc(NC(=O)CSc2nnc(-c3ccccc3)n2Cc2ccco2)cc1OC | -34.6
Cl.OC(CNC1CCCC1)COc1ccc(Cl)cc1 (centres unmarked) | -9.8
